Values without a mark were called inactive. Activity calls are given as the source filed them. Calls come from the whole dose curve; as a rule, active = well fitted curve in the direction sought with a large enough effect; inactive = no such curve, though single readings can be large or run the other way.
biological target: Epidermal growth factor receptor (Homo sapiens) (UniProt P00533); assay: Assay for Inhibitors of the ERK Signaling Pathway using a Homogeneous Screening Assay: EGFR Kinase Inhibition; settings: homogeneous biochemical assay; series mostly up to 21.9 µM; activity change, negative = inhibition: at the top concentration
Description: qHTS Assay for Inhibitors of the ERK Signaling Pathway using a Homogeneous Screening Assay
NIH Chemical Genomics Center [NCGC]
NIH Molecular Libraries Screening Centers Network [MLSCN]
Assay Submitter (PI): Dr. Wei Zheng, NCGC/NIH
The Ras/extracellular-signal-regulated kinase (ERK) mitogen activated protein (MAP) kinase signaling pathway (ERK1/2 cascade) plays is a key role in transmitting signals from the cell surface to the nucleus (Nishida and Gotoh 1993; Chang and Karin, 2001). The cascade is initiated by the small G-protein Ras, which recruits Raf […], where activation occurs. Alternatively, this pathway can be activated by elevating intracellular cAMP.
Activation of the ERK pathway is essential in increased cell division and cell survival. Sustained and constitutive activation of the ERK pathway, however, has been linked to uncontrolled cell proliferation, increased cell survival, and tumor progression. Thus, the ERK has been as an attractive target for cancer chemotherapy in the past few years (Sebolt-Leopold and Herrera, 2004). Given its physiological and pathological importance, assessment of ERK phosphorylation has been broadly performed in both basic research and drug discovery. Most assays for the measurement of ERK phosphorylation use the antibody-based detection methods, such as western blot and ELISA. These assays require multiple reagent additions with cell wash steps and are not suitable for high-throughput screening.
The current cell-based ERK phosphorylation assay was performed using AlphaScreen platform. AlphaScreen is a two bead-based proximity-dependent chemical energy transfer luminescent assay platform. The assay reagents (ERK SureFire(TM) kit) were supplied from TGR BioSciences (Australia). In the presence of specific antibodies, phosphorylated ERK will bring "donor" and "acceptor" beads to a proximity range (<200 nm), and subsequently lead a chemical luminescent reaction upon exciting donor beads with 680 nm laser. To validate pathway hits from the cell-based assay, enzyme assays consisting of EGFR tyrosine kinase, Raf and MEK were used as a means of deciphering the enzymes of target for the prioritized group of compounds derived from the HEK-293 cell based assay. The compounds were tested against significant members of the ERK signaling pathway EGFR and EGFR mutants (EGFR L858R, EGFR T790M, and EGFR L858R T790M). In order to establish the specificity of the prioritized compounds for EGFR and EGFR mutants, the compounds were also assayed against other important ERK signaling pathway enzymes, c-RAF and MEK-1.
NCGC Assay Protocol Summary:
The HTRF kinase assay (components supplied as kit by Cisbio) was chosen for the EGFR and EGFR mutant enzyme assays that applied the time resolved fluorescence resonance energy transfer (TR-FRET) principle. A peptide substrate is labeled with a biotin that can bind to XL665 labeled streptavidin and the anti-phosphoresidue antibody is labeled with Eu+. Upon phosphorylation of the substrate, the antibody binds to phosphorylated substrate that enables TR-FRET detection in homogenous assay format.
An HTRF Kinease TK assay kit (Cisbio, Bedford, MA) was used to develop the EGFR and EGFR mutant assays (Harbert et al., 2008. Harbert C, Marshall J, Soh S, Steger K. Development of a HTRF Kinase Assay for Determination of Syk Activity. Current Chemical Genomics. 1: 20-26. 2008). EGFR and EGFR mutants were obtained from Invitrogen. […]

Chain of Epidermal growth factor receptor (Homo sapiens) (P00533 whole entry, looked up): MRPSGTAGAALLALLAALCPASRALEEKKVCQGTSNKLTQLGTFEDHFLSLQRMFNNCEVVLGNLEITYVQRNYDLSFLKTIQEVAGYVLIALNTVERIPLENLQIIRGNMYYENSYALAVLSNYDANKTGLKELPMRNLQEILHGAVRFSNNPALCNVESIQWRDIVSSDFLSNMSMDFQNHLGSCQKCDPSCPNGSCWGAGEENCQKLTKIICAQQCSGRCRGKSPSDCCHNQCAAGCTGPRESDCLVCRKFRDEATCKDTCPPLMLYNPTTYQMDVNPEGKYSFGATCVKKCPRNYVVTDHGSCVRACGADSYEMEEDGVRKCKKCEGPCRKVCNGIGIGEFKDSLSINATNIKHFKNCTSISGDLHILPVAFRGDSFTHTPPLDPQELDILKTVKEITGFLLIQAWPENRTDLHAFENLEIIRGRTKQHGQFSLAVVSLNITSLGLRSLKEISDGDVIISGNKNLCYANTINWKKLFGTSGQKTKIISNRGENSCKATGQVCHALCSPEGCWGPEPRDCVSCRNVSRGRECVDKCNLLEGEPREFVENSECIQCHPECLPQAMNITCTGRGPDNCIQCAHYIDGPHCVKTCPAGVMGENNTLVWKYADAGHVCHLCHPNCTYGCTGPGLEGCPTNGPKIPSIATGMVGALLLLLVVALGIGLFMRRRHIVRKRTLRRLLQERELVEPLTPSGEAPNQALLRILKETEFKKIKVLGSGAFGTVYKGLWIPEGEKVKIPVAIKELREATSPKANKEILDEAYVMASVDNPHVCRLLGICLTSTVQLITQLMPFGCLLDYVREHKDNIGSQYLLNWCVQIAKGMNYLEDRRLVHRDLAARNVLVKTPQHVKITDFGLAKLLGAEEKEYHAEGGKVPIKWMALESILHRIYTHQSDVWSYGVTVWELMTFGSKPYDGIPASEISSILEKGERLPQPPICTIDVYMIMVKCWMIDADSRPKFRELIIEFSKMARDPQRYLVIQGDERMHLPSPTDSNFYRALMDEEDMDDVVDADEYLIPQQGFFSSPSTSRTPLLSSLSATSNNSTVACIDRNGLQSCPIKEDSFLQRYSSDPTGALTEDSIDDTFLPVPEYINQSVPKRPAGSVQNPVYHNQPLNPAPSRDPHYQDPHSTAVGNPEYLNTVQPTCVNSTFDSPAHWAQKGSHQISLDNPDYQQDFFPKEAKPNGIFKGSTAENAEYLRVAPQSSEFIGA

| SMILES | outcome | activity change, negative = inhibition |
| --- | --- | --- |
| Cc1nc2c(=O)n(C)c(=O)nc-2n(C)n1 | inactive |  |
| CN1CCN(c2cccc3c2C(=O)c2ccccc2C3=O)CC1 |  | -7.67% |
| CCn1nc(-c2cccs2)nc2c(=O)n(C)c(=O)nc1-2 |  | -15.7% [at 65.8 µM] |
| CCn1nc(-c2ccccc2)nc2c(=O)n(C)c(=O)nc1-2 |  | -14.2% [at 65.8 µM] |
| Cn1nc(-c2ccccc2)nc2c(=O)n(C)c(=O)nc1-2 |  | -16.4% |

Reference: PubChem BioAssay AID1731 (National Center for Advancing Translational Sciences (NCATS), 2009)
